In the antibiotic and cytotoxicity screens of Wong et al. (2023):
The campaign covered roughly 39,000 compounds. About 500 (1.3%) were called active. The entries come from a sample that favours actives as a whole.

What follows are compounds tested on S. aureus RN4220 (assay: growth inhibition call (relative growth <= 0.2)). Settings: 50 µM.

| SMILES | growth inhibition call |
| --- | --- |
| Cn1cnc(S(=O)(=O)N2C[C@@H](O)COC[C@H]3O[C@@H](CC(=O)NCc4ccc(F)cc4)CC[C@@H]32)c1 | inactive |
| Cc1ccc(C)c(Cc2cc(Cl)ccc2Cl)c1 | inactive |
| C[C@H]1CCCCO[C@@H](CN(C)C(=O)Nc2ccc3c(c2)OCO3)[C@@H](C)CN([C@@H](C)CO)C(=O)c2cc(NC(=O)CCC(F)(F)F)ccc2O1 | inactive |
| Cc1cccc(OC[C@@H](O)CN)c1 | inactive |
| CC[C@@H](C)NCCCCOc1ccc(Cl)cc1C(C)(C)C | active |
| O=C(Nc1cc(Cl)ccc1Cl)c1cc(Cl)ccc1NS(=O)(=O)c1ccc(Cl)c([N+](=O)[O-])c1 | active |
| O=C(C[C@@H]1CC[C@@H]2[C@H](COC[C@@H](O)CN2C(=O)Nc2cccc(Cl)c2)O1)NCc1ccccc1F | active |
| COc1ccc(S(=O)(=O)Nc2ccc3c(c2)C(=O)N([C@@H](C)CO)C[C@H](C)[C@H](CN(C)C(=O)Nc2ccccc2)OCCCC[C@H](C)O3)cc1 | inactive |
| CS(=O)(=O)N1C[C@H](NC(=O)C2CC2)[C@H]2OCCC[C@H]21 | inactive |
| O=c1[nH]c(=O)n([C@H]2C[C@H](O)[C@@H](CO)O2)cc1F | active |
| CN(C)C(=O)C[C@H]1C=C[C@@H](NC(=O)C2CC2)[C@H](CO)O1 | inactive |
| CN1C=C(C(=O)OCCS(C)(=O)=O)C(C(=O)OCCS(C)(=O)=O)=CC(CCCO)=C[C@@H]1C1CC1 | inactive |
| C[C@@H]1CN([C@H](C)CO)C(=O)c2cc(NS(=O)(=O)c3ccccc3)ccc2O[C@@H](C)CCCCO[C@@H]1CN(C)C(=O)c1ccccc1 | inactive |
| C[C@@H]1CCCCO[C@@H](CN(C)Cc2ccc(C(=O)Nc3ccccc3N)cc2)[C@@H](C)CN([C@H](C)CO)C(=O)c2cc(NC(=O)c3ccccc3)ccc2O1 | inactive |
| CO[C@@H]1CN(C)C(=O)c2ccc(NC(=O)Nc3cccc(F)c3)cc2OC[C@H](C)N(C(=O)Nc2c(C)noc2C)C[C@H]1C | inactive |
| C[C@H](CO)N1C[C@H](C)[C@@H](CN(C)C(=O)c2ccncc2)OCCCC[C@H](C)Oc2ccc(NS(=O)(=O)c3ccc(Cl)cc3)cc2C1=O | inactive |
| C[C@H]1CN([C@@H](C)CO)C(=O)c2cccc(NC(=O)Nc3ccc4c(c3)OCO4)c2O[C@H]1CN(C)C(=O)Nc1cccc2ccccc12 | inactive |
| CO[C@@H]1CN(C)C(=O)c2cc(NS(=O)(=O)CC(F)(F)F)ccc2OC[C@H](C)N(Cc2ccccn2)C[C@H]1C | inactive |
| C[C@H](CO)N1C[C@H](C)[C@@H](CN(C)Cc2ccc(C(=O)Nc3ccccc3N)cc2)Oc2c(NC(=O)c3nc4ccccc4s3)cccc2C1=O | inactive |
| O=C(C[C@H]1CC[C@@H]2[C@H](COC[C@@H](O)CN2C(=O)Nc2ccc(Cl)cc2)O1)NCCc1ccncc1 | inactive |
| COc1cccc2c1C(=O)c1c(O)c3c(c(O)c1C2=O)CC(O)(C(C)=O)CC3OC1CC(N)C(O)C(C)O1.Cl (stereo not given) | inactive |
| C[C@H]1CN([C@@H](C)CO)C(=O)CCCn2nncc2CO[C@H]1CN(C)C(=O)Nc1ccc(C(C)(C)C)cc1 | inactive |
| C[C@@H]1CN([C@@H](C)CO)C(=O)c2cccc(NC(=O)C3CC3)c2O[C@H]1CN(C)Cc1ccc(C(=O)O)cc1 | inactive |
| O=C(C[C@@H]1CC[C@H]2[C@@H](COC[C@H](O)CN2C(=O)Nc2cccc(Cl)c2)O1)NCCCN1CCOCC1 | active |

| SMILES | growth inhibition call |
| --- | --- |
| O=C(NCC(=O)N1CC[C@H](N[C@H]2CC[C@@](O)(c3ccc(-c4ncccn4)cn3)CC2)C1)c1cccc(C(F)(F)F)c1 | inactive |
| Cc1noc(C)c1S(=O)(=O)N(C)C[C@@H]1Oc2ccc(NC(=O)C3CC3)cc2CC(=O)N([C@@H](C)CO)C[C@@H]1C | inactive |
| C[C@@H]1CCCCO[C@@H](CN(C)S(=O)(=O)c2cn(C)cn2)[C@@H](C)CN([C@@H](C)CO)C(=O)c2cc(NC(=O)CCCN(C)C)ccc2O1 | inactive |
| Cc1ccc(C(C)C)cc2c(C)ccc1-2 | inactive |
| COc1ccc(NC(=O)Nc2ccc3c(c2)C(=O)N([C@@H](C)CO)C[C@@H](C)[C@@H](CN(C)S(=O)(=O)c2cn(C)cn2)O3)cc1 | inactive |
| O=C(C[C@@H]1CC[C@@H]2[C@H](COC[C@@H](O)CN2C(=O)c2ccccc2F)O1)N1CCN(c2ccccc2)CC1 | inactive |
| COc1ccc(-n2nc(CCC(=O)N(C)O)cc2-c2ccc(Cl)cc2)cc1 | inactive |
| C[C@H](CO)N1C[C@H](C)[C@@H](CN(C)C(=O)Nc2ccc3c(c2)OCCO3)OCc2cn(nn2)CCCC1=O | inactive |
| CC(C)(C)S(=O)N1Cc2cc(C(=O)N[C@@H]3CCN(Cc4ccccc4)C3)nc(-c3cccc(C#CCC4CCCC4)c3)c2[C@H]1CCO (stereo not given in full) | inactive |
| C[C@H](CO)N1C[C@H](C)[C@H](CN(C)C(=O)Nc2ccc3c(c2)OCO3)Oc2ncc(C#CC(C)(C)O)cc2C1=O | inactive |
| C[C@H]1CN([C@@H](C)CO)C(=O)Cc2cc(NS(=O)(=O)c3cn(C)cn3)ccc2O[C@@H]1CN(C)S(C)(=O)=O | inactive |
| COc1ccc(NC(=O)Nc2ccc3c(c2)CC(=O)N([C@@H](C)CO)C[C@H](C)[C@H](CN(C)S(=O)(=O)c2c(C)noc2C)O3)cc1 | inactive |
| Cc1[nH]c2ccccc2c1C(=O)CSc1ccc(Cl)cc1 | inactive |
| COc1ccc(NC(=O)N(C)C[C@H]2OCCCC[C@H](C)Oc3ccc(NS(=O)(=O)c4ccc(F)cc4)cc3C(=O)N([C@@H](C)CO)C[C@H]2C)cc1 | inactive |
| Cc1ccc(-c2cnc3c(c2)C(=O)N([C@H](C)CO)C[C@@H](C)[C@H](CN(C)C(=O)Cc2cccnc2)O3)cc1 | inactive |
| C[C@@H]1CN([C@@H](C)CO)C(=O)c2cccc(NC(=O)C3CCOCC3)c2O[C@H]1CN(C)Cc1ccc(C(=O)O)cc1 | inactive |
| CON=C(C(=O)N[C@@H]1C(=O)N2C(C(=O)OCOC(=O)C(C)(C)C)=C(C=Cc3scnc3C)CS[C@H]12)c1csc(N)n1 | active |
| C[C@H](CO)N1C[C@H](C)[C@@H](CN(C)C(=O)C2CCCCC2)OCCCC[C@H](C)Oc2ccc(NC(=O)Nc3ccc(C(F)(F)F)cc3)cc2C1=O | inactive |
| CN(C)c1cc(CN)ccn1 | inactive |
| CN1C(=O)c2cc(NS(=O)(=O)c3ccc(F)cc3)ccc2OC[C@H]2O[C@H](CC(=O)NCC(F)(F)F)CC[C@H]21 | inactive |
| CN(c1ncccc1CNc1nc(Nc2ccc3c(c2)CC(=O)N3)ncc1C(F)(F)F)S(C)(=O)=O | inactive |
| C=CC1=C(C(=O)O)N2C(=O)[C@@H](NC(=O)/C(=N\O)c3csc(N)n3)[C@H]2SC1 | active |
| COc1cc(F)c(F)c(Nc2ccc(I)cc2F)c1NS(=O)(=O)C1(C[C@H](O)CO)CC1 | active |
| COC(=O)CCCCCCC(=O)Nc1ccc(NC(=O)CCCC[P+](c2ccccc2)(c2ccccc2)c2ccccc2)cc1 | active |

| SMILES | growth inhibition call |
| --- | --- |
| Cc1cccnc1[C@@H](NC(=O)C1CCN(CCOc2ccc(Cl)cc2Cl)CC1)c1ccc(Cl)cc1 | active |
| C[C@H]1CN([C@@H](C)CO)C(=O)c2cc(NS(C)(=O)=O)ccc2O[C@H]1CN(C)C(=O)NC1CCCCC1 | inactive |
| C[C@H](CO)N1C[C@H](C)[C@@H](CN(C)Cc2ccc(Oc3ccccc3)cc2)Oc2c(NC(=O)C3CCCCC3)cccc2C1=O | inactive |
| C[C@@H]1CN([C@H](C)CO)C(=O)c2cc(NC(=O)c3ccncc3)ccc2O[C@@H]1CN(C)Cc1ccc(C(=O)O)cc1 | inactive |
| O=C(C[C@H]1CC[C@H]2[C@@H](COC[C@H](O)CN2S(=O)(=O)c2ccccc2)O1)N1CCOCC1 | inactive |
| Cc1n[nH]c(=S)[nH]c1=O | inactive |
| CC(C)NC(=O)N(C)C[C@@H]1Oc2ccc(NC(=O)CCCN(C)C)cc2CC(=O)N([C@@H](C)CO)C[C@H]1C | inactive |
| CN(CC(=O)Nc1ccc(F)cc1F)S(=O)(=O)c1ccc2c(c1)c(=O)n(C)c(=O)n2C | inactive |
| C[C@@H]1CN([C@H](C)CO)C(=O)c2cc(NS(=O)(=O)c3ccc(F)cc3)ccc2O[C@@H](C)CCCCO[C@H]1CN(C)C(=O)Nc1ccccc1 | inactive |
| COc1cc(Cc2cc3c(c(CCc4ccccc4)n2)[Si](C(C)C)(C(C)C)O[C@H]3c2ccccc2)cc(OC)c1OC | active |
| CCCCCCCCCC(=O)N[C@@H](Cc1c[nH]c2ccccc12)C(=O)N[C@H](CC(N)=O)C(=O)N[C@@H](CC(=O)O)C(=O)N[C@@H]1C(=O)NCC(=O)N[C@@H](CCCN)C(=O)N[C@@H](CC(=O)O)C(=O)N[C@H](C)C(=O)N[C@@H](CC(=O)O)C(=O)NCC(=O)N[C@H](CO)C(=O)N[C@@H]([C@H](C)CC(=O)O)C(=O)N[C@@H](CC(=O)c2ccccc2N)C(=O)O[C@@H]1C | active |
| C[C@@H]1CN([C@@H](C)CO)C(=O)c2cccc(NC(=O)c3cnccn3)c2O[C@H]1CN(C)S(C)(=O)=O | inactive |
| COc1ccc(S(=O)(=O)Nc2ccc3c(c2)CC(=O)N([C@@H](C)CO)C[C@@H](C)[C@@H](CN(C)S(=O)(=O)c2cn(C)cn2)O3)cc1 | inactive |
| CC(C)NC(=O)N(C)C[C@@H]1OCCCC[C@@H](C)Oc2ccc(NS(C)(=O)=O)cc2C(=O)N([C@@H](C)CO)C[C@H]1C | inactive |
| C[C@@H]1CN([C@@H](C)CO)C(=O)c2cc(NC(=O)Nc3cccc4ccccc34)ccc2O[C@@H]1CN(C)S(=O)(=O)c1ccc(F)cc1 | inactive |
| C[C@@H]1CCCCO[C@@H](CN(C)CC2CC2)[C@@H](C)CN([C@H](C)CO)C(=O)c2cc(NC(=O)Nc3ccc(C(F)(F)F)cc3)ccc2O1 | inactive |
| COc1cccc(CNC(=O)C[C@@H]2C=C[C@@H](NC(=O)C3CCOCC3)[C@H](CO)O2)c1 | inactive |
| CO/N=C(\C(=O)N[C@@H]1C(=O)N2C(C(=O)O[C@@H](C)OC(C)=O)=C(COC(N)=O)CS[C@H]12)c1ccco1 | inactive |
| CCn1cc(C(=O)O)c(=O)c2cc(F)c(N3CCNCC3)cc21 | active |
| C[C@H]1CN([C@@H](C)CO)S(=O)(=O)c2ccc(C#Cc3ccc(F)cc3)cc2O[C@H]1CN(C)C(=O)CN(C)C | active |
| Cc1noc(C)c1NC(=O)N(C)C[C@H]1Oc2ccc(NS(=O)(=O)c3ccccc3)cc2C(=O)N([C@@H](C)CO)C[C@H]1C | inactive |
| CC(C)(O/N=C(\C(=O)N[C@@H]1C(=O)N2C(C(=O)O)=C(C[n+]3ccccc3)CS[C@H]12)c1csc(N)n1)C(=O)O | inactive |
